Laboratory results published in the supplement of paper PMC8728848.
Only a selection was taken, and the strongest signals are over-represented in it overall.

B1: Surfactant Protein D (Human); Neck + Carbohydrate Recognition Domain (NCRD) (Homo sapiens) (protein)
chain: MLLFLLSALVLLTQPLGYLEAEMKTYSHRTMPSACTLVMCSSVESGLPGRDRDGREGPRGEKGDPGLPGAAGQAGMPGQAGPVGPKGDNGSVGEPGPKGDTGPSGPPGPPGVPGPAGREGALGKQGNIGPQGKPGPKGEAGPKGEVGAPGMQGSAGARGLAGPKGERGVPGERGVPGNTGAAGSAGAMGPQGSPGARGPPGLKGDKGIPGDKGAKGESGLPDVASLRQQVEALQGQVQHLQAAFSQYKKVELFPNGQSVGEKIFKTAQFVKPFTEAQLLCTQAGGQLASPRSAAENAALQQLVVAKNEAAFLSMTDSKTEGKFTYPTGESLVYSNWAPGEPNDDGGSADCVEIFTNGKWNDRACGAKRLVVCEF
B2: CLL-1 (Homo sapiens) (protein)
chain: MWIDFFTYSSMSEEVTYADLQFQNSSEMEKIPEIGKFGEKAPPAPSHVWRPAALFLTLLCLLLLIGLGVLASMFHVTLKIEMKKMNKLQNISEELQRNISLQLMSNMNISNKIRNLSTTLQTIATKLCRELYSKEQEHKCKPCPRRWIWHKDSCYFLSDDVQTWQESKMACAAQNASLLKINNKNALEFIKSQSRSYDYWLGLSPEEDSTRGMRVDNIINSSAWVIRNAPDLNNMYCGYINRLYVQYYHCTYKKRMICEKMANPVQLGSTYFREA

What was measured:
Experiment in all cases: glycan array binding signal (z-score within array); higher = stronger binding
[1] = target: Fuc(a1-2)[Gal(a1-4)]Gal(b1-4)GlcNAc; conditions: glycan notation: IUPAC condensed, linker removed; mutation: E347A
Method in brief: (§1)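 Glycan array data came from 3228 arrays in the Consortium for Functional Glycomics database, and only arrays with an available protein sequence were kept. Glycan names were put into IUPAC-condensed notation, and columns mapping to the same glycan were averaged. The binding signal is a within-array Z-score, averaged across arrays of one protein sequence run at different concentrations or buffers and across linkers. A negative Z-score can be read as non-binding.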

[2] = target: Fuc(a1-3)[GalNAc(b1-4)]GlcNAc; conditions: glycan notation: IUPAC condensed, linker removed; mutation: E347A
Method in brief: as §1

Gal(a1-3)Gal(b1-4)GlcNAc = conditions: glycan notation: IUPAC condensed, linker removed; mutation: E347A
Method in brief: as §1

Gal(a1-3)GalNAc = conditions: glycan notation: IUPAC condensed, linker removed; mutation: E347A
Method in brief: as §1

Gal(a1-6)Glc = conditions: glycan notation: IUPAC condensed, linker removed; mutation: E347A
Method in brief: as §1

Gal(b1-2)Gal = conditions: glycan notation: IUPAC condensed, linker removed; mutation: E347A
Method in brief: as §1

[3] = target: Gal(b1-3)GlcNAc(b1-3)Gal(b1-4)GlcNAc; conditions: glycan notation: IUPAC condensed, linker removed; mutation: E347A
Method in brief: as §1

[4] = target: Gal(b1-3)[GlcNAc(b1-6)]GalNAc; conditions: glycan notation: IUPAC condensed, linker removed; mutation: E347A
Method in brief: as §1

[5] = target: Gal(b1-3)[Neu5Ac(a2-6)]GlcNAc(b1-6)Gal(b1-4)Glc; conditions: glycan notation: IUPAC condensed, linker removed; mutation: E347A
Method in brief: as §1

[6] = target: Gal(b1-4)GlcNAc(a1-6)Gal(b1-4)GlcNAc; conditions: glycan notation: IUPAC condensed, linker removed; mutation: E347A
Method in brief: as §1

[7] = target: Gal(b1-4)GlcNAc(b1-3)Gal(b1-4)GlcNAc; conditions: glycan notation: IUPAC condensed, linker removed; mutation: E347A
Method in brief: as §1

[8] = target: Gal(b1-4)GlcNAc(b1-3)GalNAc; conditions: glycan notation: IUPAC condensed, linker removed
Method in brief: as §1

[9] = target: Gal(b1-4)GlcNAc(b1-6)Gal(b1-4)GlcNAc; conditions: glycan notation: IUPAC condensed, linker removed; mutation: E347A
Method in brief: as §1

GlcNAc(b1-3)Gal = conditions: glycan notation: IUPAC condensed, linker removed; mutation: E347A
Method in brief: as §1

GlcNAc3Prop(b1-4)GlcNAc = conditions: glycan notation: IUPAC condensed, linker removed; mutation: E347A
Method in brief: as §1

Man(a1-2)Man(a1-3)Man = conditions: glycan notation: IUPAC condensed, linker removed; mutation: E347A
Method in brief: as §1

[10] = target: Man(a1-2)Man(a1-3)[Man(a1-2)Man(a1-6)]Man; conditions: glycan notation: IUPAC condensed, linker removed; mutation: E347A
Method in brief: as §1

[11] = target: Man(a1-2)Man(a1-3)[Man(a1-2)Man(a1-6)]Man(a1-6)[Man(a1-2)Man(a1-2)Man(a1-3)]Man; conditions: glycan notation: IUPAC condensed, linker removed; mutation: E347A
Method in brief: as §1

[12] = target: Man(a1-2)Man(a1-3)[Man(a1-6)]Man(a1-6)[Man(a1-2)Man(a1-3)]Man(b1-4)GlcNAc(b1-4)GlcNAc; conditions: glycan notation: IUPAC condensed, linker removed; mutation: E347A
Method in brief: as §1

[13] = target: Man(a1-2)Man(a1-6)[Man(a1-3)]Man(a1-6)[Man(a1-2)Man(a1-2)Man(a1-3)]Man; conditions: glycan notation: IUPAC condensed, linker removed; mutation: E347A
Method in brief: as §1

[14] = target: Man(a1-3)[Man(a1-6)]Man(a1-6)[Man(a1-2)Man(a1-3)]Man(b1-4)GlcNAc(b1-4)GlcNAc; conditions: glycan notation: IUPAC condensed, linker removed; mutation: E347A
Method in brief: as §1

[15] = target: Man(a1-3)[Man(a1-6)]Man(a1-6)[Man(a1-3)]Man(b1-4)GlcNAc(b1-4)GlcNAc; conditions: glycan notation: IUPAC condensed, linker removed; mutation: E347A
Method in brief: as §1

[16] = target: Neu5Ac(a2-3)Gal(b1-3)GlcNAc; conditions: glycan notation: IUPAC condensed, linker removed; mutation: E347A
Method in brief: as §1

[17] = target: Neu5Ac(a2-3)Gal6S(b1-4)[Fuc(a1-3)]GlcNAc; conditions: glycan notation: IUPAC condensed, linker removed; mutation: E347A
Method in brief: as §1

[18] = target: Neu5Gc(a2-3)Gal(b1-3)GlcNAc; conditions: glycan notation: IUPAC condensed, linker removed; mutation: E347A
Method in brief: as §1

[19] = target: Fuc(a1-2)[GalNAc(a1-3)]Gal(b1-4)Glc; conditions: glycan notation: IUPAC condensed, linker removed
Method in brief: as §1

[20] = target: Gal(b1-3)GalNAc(b1-4)Gal(b1-4)Glc; conditions: glycan notation: IUPAC condensed, linker removed
Method in brief: as §1

[21] = target: Gal(b1-4)GlcNAc(b1-3)Gal(b1-4)[Fuc(a1-3)]GlcNAc(b1-3)Gal(b1-4)[Fuc(a1-3)]GlcNAc; conditions: glycan notation: IUPAC condensed, linker removed
Method in brief: as §1

Gal3S6S(b1-4)GlcNAc6S = conditions: glycan notation: IUPAC condensed, linker removed
Method in brief: as §1

Glc(a1-4)Glc = conditions: glycan notation: IUPAC condensed, linker removed
Method in brief: as §1

GlcNAc(b1-3)GalNAc = conditions: glycan notation: IUPAC condensed, linker removed
Method in brief: as §1

[22] = target: GlcNAc(b1-3)[GlcNAc(b1-6)]GalNAc; conditions: glycan notation: IUPAC condensed, linker removed
Method in brief: as §1

[23] = target: GlcNAc(b1-4)[GlcNAc(b1-6)]GalNAc; conditions: glycan notation: IUPAC condensed, linker removed
Method in brief: as §1

[24] = target: Neu5Ac(a2-3)Gal(b1-3)[Fuc(a1-4)]GlcNAc; conditions: glycan notation: IUPAC condensed, linker removed
Method in brief: as §1

[25] = target: Neu5Ac(a2-3)Gal(b1-4)GlcNAc; conditions: glycan notation: IUPAC condensed, linker removed
Method in brief: as §1

[26] = target: Neu5Ac(a2-3)Gal(b1-4)GlcNAc(b1-3)Gal(b1-4)GlcNAc(b1-3)Gal(b1-4)GlcNAc; conditions: glycan notation: IUPAC condensed, linker removed
Method in brief: as §1

[27] = target: Neu5Ac(a2-3)Gal(b1-4)[Fuc(a1-3)]GlcNAc6S; conditions: glycan notation: IUPAC condensed, linker removed
Method in brief: as §1

[28] = target: Neu5Ac9Ac(a2-6)Gal(b1-4)GlcNAc; conditions: glycan notation: IUPAC condensed, linker removed
Method in brief: as §1

[29] = target: Neu5Gc(a2-6)Gal(b1-4)GlcNAc; conditions: glycan notation: IUPAC condensed, linker removed
Method in brief: as §1

Binder | glycan array binding signal (z-score) [1] | glycan array binding signal (z-score) [2] | glycan array binding signal (z-score) (Gal(a1-3)Gal(b1-4)GlcNAc) | glycan array binding signal (z-score) (Gal(a1-3)GalNAc) | glycan array binding signal (z-score) (Gal(a1-6)Glc) | glycan array binding signal (z-score) (Gal(b1-2)Gal) | glycan array binding signal (z-score) [3] | glycan array binding signal (z-score) [4] | glycan array binding signal (z-score) [5] | glycan array binding signal (z-score) [6] | glycan array binding signal (z-score) [7] | glycan array binding signal (z-score) ([8]; mutation: E347A) | glycan array binding signal (z-score) [9] | glycan array binding signal (z-score) (GlcNAc(b1-3)Gal) | glycan array binding signal (z-score) (GlcNAc3Prop(b1-4)GlcNAc) | glycan array binding signal (z-score) (Man(a1-2)Man(a1-3)Man) | glycan array binding signal (z-score) [10] | glycan array binding signal (z-score) [11] | glycan array binding signal (z-score) [12] | glycan array binding signal (z-score) [13] | glycan array binding signal (z-score) [14] | glycan array binding signal (z-score) [15] | glycan array binding signal (z-score) [16] | glycan array binding signal (z-score) [17] | glycan array binding signal (z-score) [18] | glycan array binding signal (z-score) [19] | glycan array binding signal (z-score) [20] | glycan array binding signal (z-score) [21] | glycan array binding signal (z-score) [8] | glycan array binding signal (z-score) (Gal3S6S(b1-4)GlcNAc6S) | glycan array binding signal (z-score) (Glc(a1-4)Glc) | glycan array binding signal (z-score) (GlcNAc(b1-3)GalNAc) | glycan array binding signal (z-score) [22] | glycan array binding signal (z-score) [23] | glycan array binding signal (z-score) [24] | glycan array binding signal (z-score) [25] | glycan array binding signal (z-score) [26] | glycan array binding signal (z-score) [27] | glycan array binding signal (z-score) [28] | glycan array binding signal (z-score) [29]
B1 | -0.321 | -0.435 | -0.244 | -0.384 | -0.408 | -0.48 | -0.211 | -0.15 | -0.424 | -0.244 | 0.532 | -0.384 | -0.317 | -0.071 | -0.18 | 1.58 | 6.34 | -0.461 | 10.1 | 5.19 | 10.2 | 0.008 | -0.335 | -0.255 | 0 | – | – | – | – | – | – | – | – | – | – | – | – | – | – | –
B2 | – | – | – | – | – | – | – | – | – | – | – | – | – | – | – | – | – | – | – | – | – | – | – | – | – | -0.065 | -0.279 | -0.107 | -0.238 | 3.91 | 1 | -0.228 | -0.19 | -0.247 | 1.22 | -0.14 | 2.45 | -0.15 | -0.216 | -0.231
